Reference: the supplement of paper PMC6555819

Tests used:
Test in all cases: PBM binding z-score (relative to random genomic background probes); higher = stronger binding; sequences stand for … in GC…GCGATTGACAGCGTAGAATGAAGG
[1] = system: FXR:RXRa (NR concentration 270 nM, RXRa partner concentration 90 nM)
How it was run: (§1)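 Ligand-free nuclear receptor dimers were bound for 1 h to custom Agilent 4×180K protein-binding microarrays. Detection used antibodies against each partner (one per run). Binding z-scores rest on regression-normalized fluorescence, with random background probes as the reference.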

[2] = system: LXRa:RXRa (NR concentration 270 nM, RXRa partner concentration 90 nM)
How it was run: as §1

[3] = system: LXRa homodimer (NR concentration 270 nM)
How it was run: as §1

[4] = system: LXRb:RXRa (NR concentration 270 nM, RXRa partner concentration 90 nM)
How it was run: as §1

[5] = system: LXRb homodimer (NR concentration 270 nM)
How it was run: as §1

[6] = system: PPARa:RXRa (NR concentration 270 nM, RXRa partner concentration 90 nM)
How it was run: as §1

[7] = system: PPARg:RXRa (NR concentration 180 nM, RXRa partner concentration 90 nM)
How it was run: as §1

[8] = system: PPARg:RXRa 270nM:90nM, anti-RXR (NR concentration 270 nM, RXRa partner concentration 90 nM)
How it was run: as §1

[9] = system: PPARg:RXRa 30nM:10nM, anti-RXR (NR concentration 30 nM, RXRa partner concentration 10 nM)
How it was run: as §1

[10] = system: PPARg:RXRa 90nM:30nM, anti-RXR (NR concentration 90 nM, RXRa partner concentration 30 nM)
How it was run: as §1

[11] = system: PPARg:RXRa DBDmut IVT, anti-RXR (DBD mutation: RXRa K156A/R161A, NR concentration 270 nM, RXRa partner concentration 90 nM)
How it was run: as §1

[12] = system: PPARg:RXRa IVT, anti-PPARg (NR concentration 270 nM, RXRa partner concentration 90 nM)
How it was run: as §1

[13] = system: PPARg DBDmut:RXRa IVT, anti-PPARg (DBD mutation: PPARg1 K132A/R137A, NR concentration 270 nM, RXRa partner concentration 90 nM)
How it was run: as §1

[14] = system: PPARg DBDmut IVT, anti-PPARg (DBD mutation: PPARg1 K132A/R137A, NR concentration 270 nM)
How it was run: as §1

[15] = system: PPARg homodimer (NR concentration 180 nM)
How it was run: as §1

[16] = system: PXR:RXRa (NR concentration 270 nM, RXRa partner concentration 90 nM)
How it was run: as §1

[17] = system: PXR homodimer (NR concentration 270 nM)
How it was run: as §1

[18] = system: RARa:RXR (NR concentration 270 nM, RXRa partner concentration 90 nM)
How it was run: as §1

[19] = system: RARa homodimer (NR concentration 270 nM)
How it was run: as §1

[20] = system: RARb:RXRa (NR concentration 270 nM, RXRa partner concentration 90 nM)
How it was run: as §1

Sequence	PBM binding z-score [1]	PBM binding z-score [2]	PBM binding z-score [3]	PBM binding z-score [4]	PBM binding z-score [5]	PBM binding z-score [6]	PBM binding z-score [7]	PBM binding z-score [8]	PBM binding z-score [9]	PBM binding z-score [10]	PBM binding z-score [11]	PBM binding z-score [12]	PBM binding z-score [13]	PBM binding z-score [14]	PBM binding z-score [15]	PBM binding z-score [16]	PBM binding z-score [17]	PBM binding z-score [18]	PBM binding z-score [19]	PBM binding z-score [20]
AGAATGAGGTTATACGTTGATCAGGGAAGAAAGT	2.25	1.89	0.234	1.66	0.0742	3.37	2.03	2.34	1.01	1.78	2.33	2.33	1.31	1.24	1.05	1.18	0.411	1.69	0.556	1.44
ACAGACAGGTGAGTGGAGGTAACTCAGCTGGACG	0.578	0.206	-0.47	-0.13	-0.275	0.431	0.557	-0.0456	-0.0591	0.000165	0.56	1.09	-0.327	-0.467	0.425	0.121	-0.151	0.729	-0.053	0.617
AACTCTAGGTAAAGATAGTTCAGTGAATGCAAAT	0.28	3.96	0.498	0.633	-0.176	0.465	0.601	0.353	0.0247	0.245	2.43	1.47	1.03	0.24	0.547	0.755	0.513	0.462	0.929	0.576
CCTTACTGGTCAAGGTTATAGCACGGGTGGTACG	0.733	0.968	0.49	0.767	0.339	1.43	0.792	1.03	0.301	0.959	0.149	0.857	0.06	0.0641	1.25	1.12	0.519	1.01	0.942	2.02
CCTATTGGGCCATTCAGAGGTCATTGATCATATG	3	4.68	6.08	4.04	0.58	3.65	1.17	2.6	0.568	1.77	2.6	2.48	0.246	0.228	1.37	4.71	2.54	4.7	0.541	3.28
CTCGTAAGGTCGGTTGAGGTGAGTATACGGATAA	2.14	1.03	-0.261	0.701	-0.404	1.46	0.0124	0.578	-0.175	0.326	0.0738	0.679	-0.123	0.104	0.333	2.72	0.279	1.82	-0.0631	2.29
TCTCGTAGATCAGCAGGTTAAGAAAGCTGGCCAA	-0.53	-0.117	-0.522	0.0597	-1.13	0.428	-0.691	1.22	2.41	2.08	1.33	-0.478	-0.653	-0.513	-0.593	-0.00394	-0.361	0.521	-0.998	-0.0596
GCTGCTAGGTCAACTGATTGTCAGCTAAAGCTCG	4.09	2.79	-0.17	2.06	0.0753	3.54	2.73	3.13	0.683	2.12	4.92	4.51	-0.116	-0.522	0.898	1.19	-0.593	2.27	-0.584	4.25
CCGAGTTGGTCAGGAGGTCACACACCGGATATGA	3.49	3.18	1.86	2.93	-0.213	4.03	2.62	3.24	0.983	2.36	0.95	2.61	0.01	0.0417	3.62	4.53	1.31	4.71	1.54	3.66
ATCTCTAGGTAACCAAGTTCCGTGAATGCCGAAC	-0.0612	0.165	0.165	0.157	0.617	0.45	0.308	0.331	-0.073	0.181	3.6	2.9	0.664	0.557	0.453	0.03	0.0548	0.264	0.19	0.435
ACTATTAGTTGACTTAGGGCAACCCATACGACGC	0.287	0.126	0.344	0.24	0.53	0.137	1.03	0.234	0.457	0.203	0.51	0.696	0.977	1.6	0.67	0.18	0.375	0.59	1.02	0.823
ACTAGCAGGCCAAGGGTCACTAAAGATTAGTCCG	2.25	3.51	-0.00755	2.66	-0.174	4.34	8.06	7.21	6.64	7.61	1.3	3.86	0.0188	-0.44	2	3	-0.139	3.97	0.15	3.42
ACAGACAGGTGAGTGAAGGTAACTCCGCTGGACG	0.216	-0.067	-0.195	-0.498	-0.566	0.0372	0.503	-0.251	0.0064	-0.389	0.529	0.681	-0.384	-0.279	-0.155	-0.132	-0.203	0.0904	-0.274	0.621
ATCGAAAGCTCGAAGGTGAGTATACCCACCCGAA	-0.601	-0.626	-0.677	-0.458	-0.832	-0.531	0.476	-0.226	-0.209	-0.372	-0.94	-0.157	0.15	-0.14	-1.31	-0.547	-0.343	-0.558	-0.499	0.055
